From PubChem BioAssay AID1903 (Southern Research Specialized Biocontainment Screening …, 2009)
Among all 310,000 compounds or so, about 1,200 (0.39%) were called active. No rule for the calls is given here. Not all results are given here. Measured potencies and affinities stand elsewhere.

Each compound was assayed against Large T antigen (Simian virus 40) (UniProt P03070) (assay: TAg ATPase/helicase activity blockers – biochemical (AID 1903)). Conditions: SV40 large T antigen ATPase/helicase inhibition assay; at 20 µM; stronger effect = higher value.
Chain of Large T antigen (Simian virus 40) (P03070 whole entry, looked up): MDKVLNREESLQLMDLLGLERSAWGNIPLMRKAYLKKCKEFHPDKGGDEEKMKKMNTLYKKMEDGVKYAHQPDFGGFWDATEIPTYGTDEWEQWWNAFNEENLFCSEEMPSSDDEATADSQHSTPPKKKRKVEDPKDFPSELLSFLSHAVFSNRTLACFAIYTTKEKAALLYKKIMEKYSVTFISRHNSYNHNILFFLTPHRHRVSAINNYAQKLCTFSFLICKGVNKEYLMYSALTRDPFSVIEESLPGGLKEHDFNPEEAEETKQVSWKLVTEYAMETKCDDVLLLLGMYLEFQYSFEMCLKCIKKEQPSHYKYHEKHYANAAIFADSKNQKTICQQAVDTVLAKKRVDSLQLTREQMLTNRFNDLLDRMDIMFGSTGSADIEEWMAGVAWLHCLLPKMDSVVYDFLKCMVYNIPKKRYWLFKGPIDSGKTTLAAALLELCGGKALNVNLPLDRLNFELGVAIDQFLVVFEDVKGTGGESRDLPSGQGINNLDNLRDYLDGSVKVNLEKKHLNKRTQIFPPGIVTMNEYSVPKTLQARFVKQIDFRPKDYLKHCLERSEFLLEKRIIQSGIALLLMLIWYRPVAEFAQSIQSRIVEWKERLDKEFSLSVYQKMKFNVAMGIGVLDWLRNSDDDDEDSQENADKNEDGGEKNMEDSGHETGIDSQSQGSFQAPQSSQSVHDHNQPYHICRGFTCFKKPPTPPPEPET

inhibition, inactive:
O=C(OCc1ccccc1)N1CCOCCN(C(=O)OCc2ccccc2)CCOCC1 0.08%, c1ccc(N2CCN(c3nc(-c4cccs4)nc4ccccc34)CC2)cc1 17.6%, COC(=O)c1cccc(C(=O)N2CCCC(C(=O)c3ccccc3OC)C2)c1 (stereo not drawn) 2.9%, Cc1ccccc1CCNC(=O)Cn1ccc2cc(S(=O)(=O)N3CCCC3)ccc21 11.1%, CCN(Cc1ccccc1)C(=O)CCS(=O)(=O)c1ccc2c(c1)NC(=O)CO2 6.63%, COc1cccc(/C=N/NC(=O)CCn2nnc3ccccc32)c1 9.43%, COc1cc(Cn2nnc3ccccc32)cc(Br)c1O 29.6%, COc1cccc(/C=N/NC(=O)C(C)n2nnc3ccccc32)c1 (stereo not drawn) 23.4%, COc1ccc(/C=N/NC(=O)CCn2nnc3ccccc32)cc1 3.72%, CN(C)c1ccc(/C=N/NC(=O)Cn2nnc3ccccc32)cc1 14.7%, COc1ccc(Cn2nnc3ccccc32)cc1 0.77%, COc1ccc(/C=N/NC(=O)C(C)n2nnc3ccccc32)cc1OC (stereo not drawn) -3.35%, COc1cccc(/C=N\NC(=O)Cn2nnc3ccccc32)c1O 34.8%, O=C(Cn1ccc2ccccc2c1=O)NCC(=O)N1CCN(c2ccccc2F)CC1 5.42%, CC(=O)Nc1ccccc1OC(C)C(=O)N1CC(C)CC(C)C1 (stereo not drawn) 2.89%, CCOc1ccc(NC(=O)N2CCC(n3nnc4cc(C)ccc43)CC2)cc1 -5.9%, Cn1c(=O)cc(SCC(=O)Nc2ccccn2)c2ccccc21 18.7%, COC(=O)c1ccccc1NC(=O)N1CCN(S(C)(=O)=O)CC1 5.14%, CCNC(=S)N(CCc1ccccc1C)Cc1cc2cc(OC)c(OC)cc2[nH]c1=O 2.57%, COc1ccc(N(CC(=O)NCc2ccc(F)cc2)C(=O)c2snc(C(N)=O)c2N)cc1OC 5.71%, CSc1ccc(C#N)cc1NC(=O)c1cccnc1Cl 1.02%, C/C(=N\NC(=O)Cn1ccc(C(F)(F)F)n1)c1ccc(N2CCOCC2)cc1 5.06%, COc1ccc(/C=N/NC(=O)CCc2c(C)n[nH]c2C)cc1OC 0.79%, COc1ccc(/C=N/NC(=O)Cn2nnc3ccccc32)cc1OC 9.9%, COc1ccc(O)c(/C=N\NC(=O)CCn2nnc3ccccc32)c1 9.4%, COc1ccc(/C=N/NC(=O)CCc2c(C)n[nH]c2C)cc1O 33.9%, CCOc1cc(/C=N/NC(=O)CCn2nc(C)cc2C)ccc1O 33.9%, COc1cc(/C=N/NC(=O)CCn2c3ccccc3c3ccccc32)ccc1O 13.3%, COc1cc(/C=N\NC(=O)Cn2nnc3ccccc32)cc(OC)c1OC 4.84%, COc1ccc(/C=N/NC(=O)CCn2nc(C)cc2C)cc1O 32.7%, CC1CCCN(C(=O)N2c3ccccc3Sc3ccccc32)C1 (stereo not drawn) 6.24%, CCOC(=O)c1c(-c2ccccc2)csc1NC(=O)c1ccc(S(=O)(=O)N2CCOCC2)cc1 11.2%, C=CCn1c(COc2ccc(Cl)cc2)nnc1SCC(=O)Nc1ccc(S(N)(=O)=O)cc1 -7.84%, COc1cccc2cc(-c3nnc(-c4ccccc4)o3)c(=O)oc12 3.9%, COC(CN(C)C(C(=O)NC1CCCCC1)c1ccccc1)OC (stereo not drawn) -3.44%, Cc1cc(C)cc(NC(=O)Nn2cnnc2)c1 14.3%, CCCCN(Cc1ccccc1)C(=O)CCN1C(=O)C2C3C=CC(C3)C2C1=O (stereo not drawn) 8.63%, Cc1cc([N+](=O)[O-])ccc1NC(=O)c1cncc(Br)c1 12.5%, COC(=O)c1ccc(S(=O)(=O)c2ccc(Cl)cc2)c(N)c1 13.4%, COC(=O)c1ccc(C(=O)NC2CCSc3ccccc32)cc1 (stereo not drawn) 6.81%, CC(C)CCN1CCN=C1Nc1ccccc1 0.58%, Cn1c(SCc2ccc([N+](=O)[O-])cc2)nc2c(c1=O)SCC2 3.17%, CC(C)c1ccc2nc(N)sc2c1 8.35%, Fc1ccc2nc(N3CCOCC3)sc2c1 -1.3%, Nc1nc2ccc(S(=O)(=O)c3ccc4nc(N)sc4c3)cc2s1 10.5%, c1ccc2sc(N3CCOCC3)nc2c1 20.2%, CC(Sc1nc2c(c(=O)[nH]1)CCCC2)C(=O)Nc1ccccc1C#N (stereo not drawn) 6.43%, O=C(N/N=C/c1cnc(N2CCOCC2)s1)c1ccccc1 11.5%, O=C(COc1ccccc1)NCC(=O)NC1=NCCS1 3.88%, COc1cc(/C=C/C(=O)OCC(=O)N(C)C2CCS(=O)(=O)C2)ccc1OC(F)F (stereo not drawn) -1.47%, COc1cc(/C=C/C(=O)OCC(=O)NC2CCS(=O)(=O)C2)ccc1O (stereo not drawn) 34%, Cc1ccc(NC(=O)CN(C)S(=O)(=O)c2ccc3[nH]c(=O)oc3c2)c(C)c1 10.9%, CC1CC(C)CN(CC(=O)N2CCc3[nH]c4ccccc4c3C2)C1 (stereo not drawn) -3.87%, O=C1/C(=C\c2ccco2)SC(=S)N1C1CCS(=O)(=O)C1 (stereo not drawn) 22.2%, Cc1ccc(/C=C2\SC(=S)N(C3CCS(=O)(=O)C3)C2=O)o1 (stereo not drawn) 9.87%, Cc1ccc(/C=C2/SC(=S)N(C3CCCCC3)C2=O)o1 31.8%, O=C1/C(=C/c2ccco2)SC(=S)N1C1CCS(=O)(=O)C1 (stereo not drawn) 33.6%, COc1ccc(C2C(C(=O)Nc3ccc(OC)c(OC)c3)c3ccccc3C(=O)N2C)cc1 (stereo not drawn) 5.35%, CCOC(=O)c1ccc(NC(=O)CN2CCN(Cc3ccccc3)CC2)cc1 -0.24%, O=C1NC(=O)/C(=C\c2cn(Cc3ccccc3F)c3ccccc23)N1 8.29%, C/C(=N\NC(=O)CCc1c(C)n[nH]c1C)c1ccc([N+](=O)[O-])cc1 3.31%, COc1ccc(C(=O)N/N=C(\C)Cn2nc([N+](=O)[O-])cc2C)cc1 8.1%, COc1cc(/C(C)=N/NC(=O)CN2CCN(S(=O)(=O)c3ccc(C)cc3)CC2)ccc1O 20.9%, C/C(Cn1nc([N+](=O)[O-])cc1C)=N\NC(=O)c1ccc(C(C)(C)C)cc1 9.13%, COc1cc(C(=O)N/N=C(\C)c2ccc(NC(=O)Cc3ccccc3)cc2)ccc1O 37.2%, C/C(=N\NC(=O)Cc1ccc(F)cc1)c1ccc(O)cc1 36.9%, COc1ccc(-c2noc(Cc3ccccc3OC)n2)cc1 5.97%, CCOc1ccccc1C(=O)NCC(=O)N(C)Cc1cccnc1 0.45%, CC1CCc2cc(F)ccc2N1C(=O)c1cc2nc(-c3ccco3)cc(C(F)(F)F)n2n1 (stereo not drawn) 0.153%, Cc1ccc(-c2cc(O)cc3sc(=O)oc23)cc1C 9.82%, O=c1oc2c(-c3cccc(F)c3)cc(O)cc2s1 6.75%, Cc1cc(NC(=O)CSc2nnc3c(C)cc4ccccc4n23)no1 23.4%, CCc1cccc(C)c1NC(=O)CCCSc1nc2ccccc2s1 3.33%, COc1ccccc1-n1c(CNc2ccc(F)cc2)nnc1SCC(=O)Nc1cc(C)on1 25.1%, COc1ccc(NCc2nnc(SCC(=O)Nc3ccc(OC)cc3)n2C)cc1 9.42%, COc1ccc(NCc2nnc(SCC(=O)c3ccc(OC)cc3)n2C)cc1 21.2%, CCOc1ccc(NCc2nnc(SCC(=O)Nc3cc(C)on3)n2-c2ccccc2OC)cc1 15.1%, CS(=O)(=O)N1CCc2cc(S(=O)(=O)N3CCCCC3)ccc21 11.4%, COc1ccc(C(C)=O)cc1COc1ccc(Cl)cc1Cl 1.32%, Cc1ccc(S(=O)(=O)N(CC(=O)Nc2cccnc2)c2cccc(Br)c2)cc1 14.9%, Oc1ccc(Nc2nc3ccccc3nc2Nc2ccc(O)cc2)cc1 35%, Cc1cc(C)nc(Nc2ccc(C(=O)O)cc2)n1 3.63%, Cc1cc(C)nc(Nc2ccc(O)cc2)n1 45.6%, Oc1ccc(Nc2nnc(-c3ccc(O)cc3)c3ccccc23)cc1 20.3%, O=C(OC1CCCCC1=O)c1cccc(S(=O)(=O)N2CCOCC2)c1 (stereo not drawn) 1.22%, CC(=O)Nc1cccc(-c2csc(NCc3ccco3)n2)c1 13.3%, CCOC(=O)C1=C(C)Nc2nc(C)nn2C1c1cc(OC)ccc1OC (stereo not drawn) 5.76%, Nc1cccc2c3c(oc12)CCCC3 4.56%, O=C(Nc1ccc(-c2ccc3nncn3n2)cc1)C1CCCC1 0.86%, CCC(C)N(C(=O)COC(=O)c1ccccc1SCC(=O)N1CCCC1)C1CCS(=O)(=O)C1 (stereo not drawn) 1.39%, c1ccc(Cn2nnnc2CN2CCN(c3ncccn3)CC2)cc1 0.78%, CCCc1cc(C(N)=O)c(NC(=O)c2cc(C)on2)s1 8.78%, Cc1csc(C(=O)NCC(=O)NNC(=O)c2cccc(Cl)c2)c1 0.72%, CCn1nc(C(=O)Nc2nc3ccc(C)cc3s2)c2ccccc2c1=O 0.39%, COc1cc(/C=N/NC(=O)CC(=O)NC2CCCCC2)ccc1O 26.4%, COc1cc(/C=N/NC(=O)C2c3ccccc3Oc3ccccc32)ccc1O 13.3%, COc1cc(/C=N/NC(=O)NC2CCCCC2)cc(OC)c1O 31.1%, COc1cc(/C=N/NC(=O)NC23CC4CC(CC(C4)C2)C3)ccc1O 26.5%
